Key:
Settings in all cases: concentration: 1 μM, replicates: in singlicate; n = 1
ZAK = system: ZAK
ZAP70 = system: ZAP70
p38-alpha = system: T1, p38-alpha
T1 construct: gene MAPK14

p38-beta = system: T2, p38-beta
T2 construct: gene MAPK11

p38-delta = system: p38-delta
p38-gamma = system: T3, p38-gamma
T3 construct: gene MAPK12
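Further: KINOMEscan kinase panel screen.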

COc1cc(Nc2nccc(N3CCC(NC(=O)Nc4cccc(C(C)=O)c4)C3)n2)cc(OC)c1OC (stereo not drawn) [GSK1379753]
%Inh (ZAK): 0% | %Inh (ZAP70): 12% | %Inh (p38-alpha): 0% | %Inh (p38-beta): 0% | %Inh (p38-delta): 41% | %Inh (p38-gamma): 0%

CNC(=O)c1ccccc1Nc1nc(Nc2ccc(N3CCOCC3)cc2)ncc1Cl.Cl [GSK1576028]
%Inh (ZAK): 13% | %Inh (ZAP70): 6% | %Inh (p38-alpha): 8% | %Inh (p38-beta): 2% | %Inh (p38-delta): 0% | %Inh (p38-gamma): 13%

Cl.Cl.NCC(NCc1ccc(-c2ccnc3[nH]ccc23)s1)c1ccccc1 (stereo not drawn) [GSK1321565]
%Inh (ZAK): 15% | %Inh (ZAP70): 0% | %Inh (p38-alpha): 27% | %Inh (p38-beta): 0% | %Inh (p38-delta): 3% | %Inh (p38-gamma): 0%

Cc1ccc(S(=O)(=O)Nc2ccc(Nc3nccc(Nc4cccc5[nH]ncc45)n3)cc2)cc1 [GSK581271]
%Inh (ZAK): 13% | %Inh (ZAP70): 0% | %Inh (p38-alpha): 0% | %Inh (p38-beta): 0% | %Inh (p38-delta): 46% | %Inh (p38-gamma): 0%

Oc1cc(Nc2ccnc3cc(I)ccc23)ccc1F [GW552771]
%Inh (ZAK): 73% | %Inh (ZAP70): 0% | %Inh (p38-alpha): 4% | %Inh (p38-beta): 0% | %Inh (p38-delta): 27% | %Inh (p38-gamma): 0%

CN(C)S(=O)(=O)c1cc(-c2ccc3nccc(-c4cccc(S(N)(=O)=O)c4)c3c2)cnc1N [GSK1669921]
%Inh (ZAK): 0% | %Inh (ZAP70): 4% | %Inh (p38-alpha): 0% | %Inh (p38-beta): 0% | %Inh (p38-delta): 44% | %Inh (p38-gamma): 23%

Cc1ccc(C(=O)N2CC[C@@H](O)C2)cc1-n1c(C)cc(OCc2ccc(F)cc2F)c(Br)c1=O
%Inh (ZAK): 0% | %Inh (ZAP70): 0% | %Inh (p38-alpha): 100% | %Inh (p38-beta): 95.4% | %Inh (p38-delta): 7% | %Inh (p38-gamma): 5%

CCn1c(-c2nonc2N)nc2c(C#CC(C)(C)O)nc(OC[C@H](N)c3ccccc3)cc21 [GSK943949]
%Inh (ZAK): 0% | %Inh (ZAP70): 0% | %Inh (p38-alpha): 0% | %Inh (p38-beta): 0% | %Inh (p38-delta): 0% | %Inh (p38-gamma): 34%

COc1cc(Nc2nccc(-c3c(-c4cccc(NC(=O)c5c(F)cccc5F)c4)nn4ncccc34)n2)cc(OC)c1OC [GSK327238]
%Inh (ZAK): 97.2% | %Inh (ZAP70): 0% | %Inh (p38-alpha): 99.9% | %Inh (p38-beta): 100% | %Inh (p38-delta): 52% | %Inh (p38-gamma): 21%

c1ccc(-c2n[nH]cc2Nc2ccnc3ccccc23)nc1 [GW694077]
%Inh (ZAK): 0% | %Inh (ZAP70): 0% | %Inh (p38-alpha): 2% | %Inh (p38-beta): 0% | %Inh (p38-delta): 0% | %Inh (p38-gamma): 0%

Cc1ccc(C(=O)Nc2ccc(Nc3ccnc4cc(-c5nccs5)ccc34)cc2O)cc1.Cl [GW494702]
%Inh (ZAK): 63% | %Inh (ZAP70): 33% | %Inh (p38-alpha): 0% | %Inh (p38-beta): 0% | %Inh (p38-delta): 21% | %Inh (p38-gamma): 19%

COc1cc2c(cc1OCCN1CCNCC1)ncc1c3ccc(C#N)cc3[nH]c21
%Inh (ZAK): 8% | %Inh (ZAP70): 28% | %Inh (p38-alpha): 9% | %Inh (p38-beta): 3% | %Inh (p38-delta): 0% | %Inh (p38-gamma): 30%

COc1ccc(CNC(=O)NC2CCN(c3ccnc(Nc4ccc(F)cc4)n3)CC2)cc1 [GSK1379788]
%Inh (ZAK): 0% | %Inh (ZAP70): 4% | %Inh (p38-alpha): 19% | %Inh (p38-beta): 0% | %Inh (p38-delta): 29% | %Inh (p38-gamma): 0%

COc1cc(Nc2nccc(-c3c(-c4cccc(NC(=O)c5c(F)cccc5F)c4)nn4ccccc34)n2)cc(OC)c1OC [GSK323521]
%Inh (ZAK): 0% | %Inh (ZAP70): 0% | %Inh (p38-alpha): 0% | %Inh (p38-beta): 7% | %Inh (p38-delta): 43% | %Inh (p38-gamma): 42%

O=C(NC1CCN(c2ccnc(Nc3ccc(F)cc3)n2)C1)c1cc2ccccc2s1 (stereo not drawn) [GSK1379716]
%Inh (ZAK): 20% | %Inh (ZAP70): 0% | %Inh (p38-alpha): 7% | %Inh (p38-beta): 0% | %Inh (p38-delta): 45% | %Inh (p38-gamma): 67%

O=C(Nc1cccc(-c2nn3ccccc3c2-c2ccnc(Nc3cccc(C(F)(F)F)c3)n2)c1)c1c(F)cccc1F [GSK292658]
%Inh (ZAK): 80% | %Inh (ZAP70): 0% | %Inh (p38-alpha): 17% | %Inh (p38-beta): 32% | %Inh (p38-delta): 24% | %Inh (p38-gamma): 0%

COCCOCCOc1cc2ncc3c4ccc(C#N)cc4[nH]c3c2cc1OC
%Inh (ZAK): 33% | %Inh (ZAP70): 0% | %Inh (p38-alpha): 1% | %Inh (p38-beta): 0% | %Inh (p38-delta): 0% | %Inh (p38-gamma): 23%

O=C(Nc1cccc(-c2nn3ccccc3c2-c2ccnc(Nc3cccc(F)c3)n2)c1)c1c(F)ccc(F)c1Cl [GSK357952]
%Inh (ZAK): 85% | %Inh (ZAP70): 0% | %Inh (p38-alpha): 0% | %Inh (p38-beta): 26% | %Inh (p38-delta): 36% | %Inh (p38-gamma): 0%

CC(C)c1nc(-c2cccc(NS(=O)(=O)c3c(F)cccc3F)c2F)c(-c2ccnc(Nc3ccc(N4CCOCC4)nc3)n2)s1 [GSK2008607]
%Inh (ZAK): 99.1% | %Inh (ZAP70): 0% | %Inh (p38-alpha): 81% | %Inh (p38-beta): 51% | %Inh (p38-delta): 0% | %Inh (p38-gamma): 0%

Cc1cccc(Nc2nc(N[C@H]3CCNC3)ncc2C(N)=O)c1.Cl [GSK2197149]
%Inh (ZAK): 0% | %Inh (ZAP70): 0% | %Inh (p38-alpha): 0% | %Inh (p38-beta): 0% | %Inh (p38-delta): 19% | %Inh (p38-gamma): 0%

O=C(O)C(F)(F)F.O=C(O)C(F)(F)F.O=c1[nH]ccc2nc(N[C@@H]3CCCNC3)nc(Nc3ccc(S(=O)(=O)N4CCOCC4)cc3)c12 [GSK2177277]
%Inh (ZAK): 0% | %Inh (ZAP70): 71% | %Inh (p38-alpha): 0% | %Inh (p38-beta): 0% | %Inh (p38-delta): 57% | %Inh (p38-gamma): 40%

COC(=O)Nc1nc2ccc(Oc3ccc(NC(=O)Nc4cc(C(F)(F)F)ccc4F)cc3)cc2n1C.Cl [GW692089]
%Inh (ZAK): 87% | %Inh (ZAP70): 0% | %Inh (p38-alpha): 57% | %Inh (p38-beta): 16% | %Inh (p38-delta): 0% | %Inh (p38-gamma): 44%

c1ccc(-c2cnc3nccnn23)cc1 [AH20685]
%Inh (ZAK): 0% | %Inh (ZAP70): 0% | %Inh (p38-alpha): 0% | %Inh (p38-beta): 0% | %Inh (p38-delta): 20% | %Inh (p38-gamma): 0%

Cl.Cl.NCC(C(=O)Nc1cc(Br)c(-c2ccnc3[nH]ccc23)s1)c1ccccc1 (stereo not drawn) [GSK1269851]
%Inh (ZAK): 0% | %Inh (ZAP70): 0% | %Inh (p38-alpha): 0% | %Inh (p38-beta): 40% | %Inh (p38-delta): 17% | %Inh (p38-gamma): 0%

Nc1ncc(-c2ccc3nccc(-c4ccncc4)c3c2)cc1S(=O)(=O)N1CCOCC1 [GSK1627798]
%Inh (ZAK): 0% | %Inh (ZAP70): 0% | %Inh (p38-alpha): 0% | %Inh (p38-beta): 0% | %Inh (p38-delta): 0% | %Inh (p38-gamma): 0%

CSc1cccc2c(-c3ccncn3)c(-c3ccc(F)cc3)nn12 [GW514786]
%Inh (ZAK): 0% | %Inh (ZAP70): 8% | %Inh (p38-alpha): 98% | %Inh (p38-beta): 29% | %Inh (p38-delta): 38% | %Inh (p38-gamma): 2%

COc1ccc(-c2coc3ccc(-c4nnc(SCc5ccc(OC)c(C(F)(F)F)c5)o4)cc23)cc1
%Inh (ZAK): 0% | %Inh (ZAP70): 0% | %Inh (p38-alpha): 0% | %Inh (p38-beta): 6% | %Inh (p38-delta): 6% | %Inh (p38-gamma): 16%

Cn1cc(-c2ccc3c(c2)CCN3C(=O)Cc2cccc(F)c2)c2c(N)ncnc21 [GSK2603358]
%Inh (ZAK): 0% | %Inh (ZAP70): 55% | %Inh (p38-alpha): 0% | %Inh (p38-beta): 0% | %Inh (p38-delta): 52% | %Inh (p38-gamma): 19%

Cl.NC(=O)c1cccc(Nc2nccc(Nc3ccc(Oc4c(Cl)cccc4Cl)c(Cl)c3)n2)c1 [GW659009]
%Inh (ZAK): 10% | %Inh (ZAP70): 0% | %Inh (p38-alpha): 0% | %Inh (p38-beta): 100% | %Inh (p38-delta): 0% | %Inh (p38-gamma): 0%

O=c1[nH]cc(-c2ccc(N3CCOCC3)cc2)c2sc(-c3cn[nH]c3)cc12 [GSK2276055]
%Inh (ZAK): 69% | %Inh (ZAP70): 0% | %Inh (p38-alpha): 8% | %Inh (p38-beta): 0% | %Inh (p38-delta): 41% | %Inh (p38-gamma): 36%

NCCCC(NC(=O)c1cc(Br)c(-c2ccnc3[nH]ccc23)s1)c1ccccc1.O=C(O)C(F)(F)F.O=C(O)C(F)(F)F (stereo not drawn) [GSK1287544]
%Inh (ZAK): 59% | %Inh (ZAP70): 0% | %Inh (p38-alpha): 0% | %Inh (p38-beta): 0% | %Inh (p38-delta): 0% | %Inh (p38-gamma): 10%

COc1cc(Nc2ncc3c(C)nc(-c4cc5ccccc5[nH]4)n3n2)cc(OC)c1OC [GW869516]
%Inh (ZAK): 0% | %Inh (ZAP70): 0% | %Inh (p38-alpha): 9% | %Inh (p38-beta): 2% | %Inh (p38-delta): 0% | %Inh (p38-gamma): 16%

O=C(Nc1n[nH]c2cc(-c3ccoc3)ccc12)C1CC1 [SB-738481]
%Inh (ZAK): 15% | %Inh (ZAP70): 0% | %Inh (p38-alpha): 0% | %Inh (p38-beta): 0% | %Inh (p38-delta): 0% | %Inh (p38-gamma): 1%

CN(C)Cc1ccc(-c2ccc3c(Nc4ccc(Oc5ccccn5)cc4)ccnc3c2)o1 [GW567148]
%Inh (ZAK): 65% | %Inh (ZAP70): 0% | %Inh (p38-alpha): 0% | %Inh (p38-beta): 0% | %Inh (p38-delta): 38% | %Inh (p38-gamma): 0%

Cc1occc1-c1ncc(OC[C@@H](N)Cc2c[nH]c3ccccc23)cc1-c1ccc2[nH]nc(C)c2c1.O=C(O)C(F)(F)F [GSK682037]
%Inh (ZAK): 0% | %Inh (ZAP70): 0% | %Inh (p38-alpha): 89% | %Inh (p38-beta): 36% | %Inh (p38-delta): 73% | %Inh (p38-gamma): 72%

Clc1ccc(-c2nn3ncccc3c2-c2ccnc(Nc3ccc4c(c3)OCCO4)n2)cc1 [GW829116]
%Inh (ZAK): 9% | %Inh (ZAP70): 0% | %Inh (p38-alpha): 99.7% | %Inh (p38-beta): 83% | %Inh (p38-delta): 13% | %Inh (p38-gamma): 0%

CC(C)(C)c1ccc2nccc(Nc3cccc(O)c3)c2c1 [GW856795]
%Inh (ZAK): 0% | %Inh (ZAP70): 42% | %Inh (p38-alpha): 0% | %Inh (p38-beta): 0% | %Inh (p38-delta): 12% | %Inh (p38-gamma): 18%

Source: publication PMC5540273 (PLoS ONE, 2017)
